# Results as given in PubChem BioAssay (NCI).
# This is part of a sample that, as a whole, favours compounds with a hit. Of some 83,000 tested, about 20% had one in any assay.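 Growth was measured after 48 h exposure to one concentration of compound in 96-well plates. Values under 10 count as active.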 Values without a mark were called inactive. The source made the active and inactive calls.
# Key:
# Experiment in all cases: NCI-60 one-dose screen, 48 h (100 = growth as untreated, 0 = no growth, -100 = all killed)
# Details in all cases: 10 µM
# SR leukemia = test system: SR leukemia
# RPMI-8226 leukemia = test system: RPMI-8226 leukemia
# OVCAR-8 ovarian = test system: OVCAR-8 ovarian
# OVCAR-4 ovarian = test system: OVCAR-4 ovarian
# SK-OV-3 ovarian = test system: SK-OV-3 ovarian
# IGROV1 ovarian = test system: IGROV1 ovarian
# OVCAR-3 ovarian = test system: OVCAR-3 ovarian
# HS 578T breast = test system: HS 578T breast
# NCI/ADR-RES ovarian = test system: NCI/ADR-RES ovarian
# T-47D breast = test system: T-47D breast
# BT-549 breast = test system: BT-549 breast
# MDA-MB-435 melanoma = test system: MDA-MB-435 melanoma
# SW-620 colon = test system: SW-620 colon
# HCT-116 colon = test system: HCT-116 colon
# HCC-2998 colon = test system: HCC-2998 colon
# KM12 colon = test system: KM12 colon
# MDA-MB-468 breast = test system: MDA-MB-468 breast
# MCF7 breast = test system: MCF7 breast
# OVCAR-5 ovarian = test system: OVCAR-5 ovarian
SMILES,growth (SR leukemia),growth (RPMI-8226 leukemia),growth (OVCAR-8 ovarian),growth (OVCAR-4 ovarian),growth (SK-OV-3 ovarian),growth (IGROV1 ovarian),growth (OVCAR-3 ovarian),growth (HS 578T breast),growth (NCI/ADR-RES ovarian),growth (T-47D breast),growth (BT-549 breast),growth (MDA-MB-435 melanoma),growth (SW-620 colon),growth (HCT-116 colon),growth (HCC-2998 colon),growth (KM12 colon),growth (MDA-MB-468 breast),growth (MCF7 breast),growth (OVCAR-5 ovarian)
O=C1CCC(N2Cc3c(NCc4ccc(-c5ccccc5)cc4)cccc3C2=O)C(=O)N1 (stereo not drawn),72.5%,68.5%,34.9%,69.8%,103%,57.4%,82.8%,51.7%,52.6%,41.5%,23.4%,93.2%,51.3%,74.7%,67.4%,75.3%,-12.6% (active),,
COc1cccc(COc2ccc(/C=C3\Oc4cc(O)ccc4C3=O)cc2)c1,21.4%,32.1%,23.6%,-9.02% (active),77.4%,53.7%,24.9%,-7.04% (active),24.8%,44.3%,15.3%,37.2%,,1.73% (active),25.2%,26.1%,,37.8%,
Cc1cc(=O)oc2cc(OCCCCOc3ccc(/C=C/C(=O)Nc4cccc(Cl)c4)cc3)ccc12,55.1%,57.8%,49.7%,-30.5% (active),119%,103%,27.6%,29.5%,45.7%,24.5%,41%,64.2%,61.9%,79.7%,94.2%,72.5%,3.36% (active),50.8%,
Cn1cc(/C=N/Nc2ccnc3cc(Cl)ccc23)c2ccccc21,-25% (active),-41.4% (active),-52.7% (active),-76.4% (active),-71.2% (active),-72.3% (active),-89.8% (active),-63.7% (active),-79.8% (active),-60.9% (active),-64.6% (active),-83.5% (active),-62.8% (active),-46.5% (active),-87.8% (active),-94.3% (active),-83.5% (active),,
COc1ccc2[nH]cc(/C=N/Nc3cccc(Cl)n3)c2c1,17.1%,-0.856% (active),57.9%,59.8%,,5.42% (active),17.4%,49.9%,22.2%,31.5%,12.1%,44.7%,79.7%,37.3%,39.7%,21.3%,-13.2% (active),31.9%,77.4%
O=C(Nc1cccc(C(F)(F)F)c1)c1cncc(C#Cc2cnc3ccc(N4CCOCC4)nn23)c1,-1.17% (active),,3.84% (active),12.7%,3.44% (active),1.76% (active),-23.6% (active),-22.4% (active),-24% (active),1.64% (active),-37.5% (active),4.32% (active),2.23% (active),0.369% (active),-4.89% (active),-24.1% (active),-64.7% (active),-30% (active),1.83% (active)
CCCn1c(=O)c2[nH]c(-c3ccc(OCc4nc5ccccc5[nH]4)cc3)nc2n(CCC)c1=O,39%,40%,27.6%,3.46% (active),,39.8%,26.8%,-17.8% (active),,59.9%,21.1%,67%,46.8%,5.38% (active),64.8%,63.8%,23.6%,17.4%,92.2%
O=C(Cn1nc(-c2ccccc2)ccc1=O)NN1C(=O)c2ccccc2C1=O,91.4%,95.7%,81.9%,94.7%,,124%,125%,73.4%,91.2%,96.2%,110%,107%,115%,106%,108%,103%,92.3%,81.7%,120%
O/N=C(\CSc1nnc(-c2c[nH]c3ccccc23)n1-c1ccccc1)c1ccc(Cl)cc1,12.8%,-13.4% (active),6.37% (active),-81.3% (active),,-34.1% (active),34.2%,-31.7% (active),-70.2% (active),3.91% (active),-66.7% (active),-99.8% (active),-37% (active),0.742% (active),17%,21.4%,-85.1% (active),3.27% (active),-43.4% (active)
COc1cc2c3c(n(CCCNC(C)C)c(=O)c2cc1OC)-c1nc2c(cc1C3=O)OCO2,2.57% (active),-26.2% (active),-58% (active),49.8%,26.5%,40.8%,-97.4% (active),88.8%,-72% (active),43.9%,49.1%,-86.9% (active),-62.8% (active),-60.4% (active),65.5%,-90.1% (active),-9.99% (active),-89.8% (active),
N#Cc1c(NC(=O)c2ccc(C(F)(F)F)cc2)sc2c1CCC(O)=C2,8.2% (active),9.09% (active),28.9%,41.6%,17.9%,38.3%,18.8%,12.3%,-33.5% (active),22.9%,58.7%,-33.8% (active),17.1%,23.9%,47.3%,18.2%,-31.9% (active),9.26% (active),
COc1ccc(CN2[C@@H](C(=O)NCc3ccc(C(=O)NO)cc3)Cc3c([nH]c4ccccc34)[C@@H]2C2CC2)cc1,15.2%,19.3%,16.7%,35.6%,,18.1%,10.5%,-14.3% (active),69.9%,3.04% (active),43.3%,-42.1% (active),-21.5% (active),12.9%,25.1%,20.3%,-3.5% (active),14.1%,11.5%
O/N=C(\CSc1nnc(-c2c[nH]c3ccccc23)n1-c1ccccc1)c1ccc(Br)cc1,1.29% (active),-13.1% (active),-41.7% (active),-83.4% (active),-50.2% (active),-65.4% (active),0.699% (active),-39.4% (active),-73.9% (active),5.96% (active),-72.7% (active),-100% (active),-86.3% (active),-36.3% (active),-66.5% (active),2.11% (active),-94.5% (active),-42.5% (active),
COc1ccccc1[C@H]1C(C(=O)c2ccc(Cl)cc2)C2(N[C@@H]1c1ccccc1)C(=O)Nc1ccccc12 (stereo partly drawn),,5.12% (active),4.63% (active),24.8%,16.9%,-3.06% (active),-42.7% (active),-12.9% (active),-69.7% (active),6.01% (active),-22.7% (active),-58.7% (active),5.84% (active),0.0933% (active),-51.1% (active),-13.5% (active),-29.6% (active),-11.1% (active),-24.8% (active)
O=C(Nc1ccc(OCc2ccccc2)cc1)Nc1ccc(Cl)c(C(F)(F)F)c1,,-30.4% (active),2.36% (active),11.2%,-29.7% (active),19%,7.77% (active),-0.0644% (active),1.39% (active),-2.54% (active),-15.9% (active),-1.55% (active),13%,2.43% (active),21.4%,1.83% (active),-36% (active),2.34% (active),18.5%
COc1ccccc1NCc1ccc(CO)n1-c1ccc(C)cc1,,85.8%,101%,97.7%,81.5%,91.5%,95.6%,98%,95.9%,77.4%,101%,110%,109%,80%,114%,105%,97.3%,85.3%,111%
